Experimental data: PubChem BioAssay (NCI)
Several values for one entry are separate records, joined by “and”; a condition that tells them apart may be missing. Identical values can stand only once. This is part of a sample that, as a whole, favours compounds with a hit. Of some 83,000 tested, about 20% had one in any assay.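 Cells were grown in 96-well plates and exposed to the test compound at a single concentration for 48 hours; results are reported as percent growth, with values below 10 considered active.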 Activity calls are given as the source filed them.

These compounds were tested on MDA-MB-468 breast (assay: NCI-60 one-dose screen, 48 h (100 = growth as untreated, 0 = no growth, -100 = all killed)). Settings: 10 µM.

SMILES	growth
CC(=O)Nc1ccc(-c2cn(-c3cccc(C(=O)Nc4ccc(Cl)c(C(F)(F)F)c4)c3)nn2)cn1	-68.5% (active)
Cc1cc(C(F)(F)F)ccc1C(=O)Nc1sc2c(c1C#N)CCC(=O)C2	-44.4% (active)
COc1ccc(OC)c(/C=N/NC(=O)c2ccc3nc(-c4ccc(Cl)cc4)[nH]c3c2)c1	69.6% (inactive)
CC1=N/C(=C\c2ccc(N(C)C)cc2)C(=O)N1CCc1ccc(S(N)(=O)=O)cc1	110% (inactive)
Cc1ccc(-c2cc(C(=O)N=Nc3c(O)[nH]c4ccc(Br)cc34)c3ccccc3n2)cc1	31.2% (inactive)
COc1ccccc1C(=O)NNC(=O)CSc1nc2c(c(=O)[nH]1)CCCC2	120% (inactive)
C=C1CCC2C3(C)COC(c4cccc(F)c4)OC3CCC2(C)C1CC(O)C1=CCOC1=O (stereo not given)	52.1% (inactive)
C=C1CCC2C3(C)COC(c4c(F)cccc4F)OC3CCC2(C)C1C/C=C1/C(=O)OCC1O (stereo not given)	-24% (active)
Nc1nnc(-c2c[nH]c3ccc(F)cc23)c(-c2c[nH]c3ncccc23)n1	54.1% (inactive)
CC(=O)NS(=O)(=O)c1ccc(NC(=O)CSC2=NC(c3ccccc3)C(C(C)=O)=C(C)N2)cc1 (stereo not given)	110% (inactive)
COC1=C[C@@]23CCC(=O)N2CCc2cc4c(cc2[C@H]3[C@H]1OC(=O)C(C)(C)O)OCO4	91.5% (inactive)
Nc1nc(-c2ccccc2)cs1	55.1% (inactive) and 115% (inactive)
COC(=O)c1c(C(=O)OC)c2n(c1C)[C@@H]([C@@H](C)[C@H]1CC[C@H]3[C@@H]4CCC5=CC(=O)CC[C@]5(C)[C@H]4CC[C@]13C)SC2	11.2% (inactive)
C/C(=N\NC(N)=S)c1ccc(Nc2nc(SC(C)C)nc(-c3ccccc3)c2C#N)cc1	28.2% (inactive)
COc1ccc(-c2cc(-c3cc(C(=O)c4ccc(Br)cc4)n4ccc(C)cc34)nc(N)c2C#N)cc1	24.3% (inactive)
CC(=O)Nc1ccc(-n2cnc3cc(-c4ccc(NS(C)(=O)=O)cc4)ccc32)cc1	54.6% (inactive)
O=c1cc(-c2ccccc2)oc2cc(OCCCCNCc3ccccc3)cc(O)c12	-28.2% (active)
C/C(=N\N=C\c1ccc(Cl)c([N+](=O)[O-])c1)c1ccc2c(c1)Nc1ccccc1S2	-29.3% (active)
N#Cc1c(-c2ccc(Cl)cc2)cc(-c2ccccc2)nc1OCc1ccccc1	65.4% (inactive)
COc1ccc(/C(CSc2nnc(-c3c[nH]c4ccccc34)n2-c2ccccc2)=N/O)cc1	0.589% (active)
